# AMA1 RON2 block: AMA1-RON2 (P. falciparum) interaction inhibition; AlphaScreen AMA1-biotinylated RON2 peptide binding; Potency, µM (highest dose often 58.2 µM), inactives show at the highest dose activity change, negative = inhibition, actives largely listed as inhibitors; 360,000 compounds, 0.2% hits;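 note: potency is the fitted concentration of half-maximal effect; 0% = vehicle wells and -100% = peptide control; nearly all actives have a fitted effect of over 45% in size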
#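 AMA1 (3D7) with his tag at 25 nM final met compounds first, then biotinylated RON2 peptide at 25 nM; detection used donor plus acceptor beads, 10 µg/mL apiece, read by AlphaScreen after 30 min at room temperature.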
# Pf growth 96h: P. falciparum growth inhibition at 96 hour, primary screen for plastid delayed-death inhibitors | P. falciparum luciferase reporter growth, 96 h | Potency, µM (top dose mostly 28.7 µM), inactives show at the top dose activity change, negative = inhibition, usual class: inhibitors | 320,000 compounds, 6.9% hits; note: potency is the fitted concentration of half-maximal effect; % is set by controls: 0 for no effect and ±100 for the full control effect
#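 Cell-based qHTS: luciferase-tagged P. falciparum in erythrocytes (2% hematocrit, 0.05% parasitemia final) incubated with compounds for 96 hours, 37 C, 5% CO2; luciferase detection reagent then added and luminescence measured.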
# CHX counter: counter-screen for Shiga toxin inhibitors: cycloheximide protein synthesis inhibition; cell reporter, cycloheximide protein synthesis inhibition counterscreen; max response, %; 300,000 compounds, 12% hits; in the data active = max response mostly above about 13%, no sharp cut-off; inactive = mostly below about 14%; note: read at 38.3 µM for the half of the compounds with a filed dose; 0% is about no effect
# HCV inhibitor: blocks hepatitis C virus | Huh7.5.1 HCVcc-Cre infection, luciferase reporter, 44 h | Potency, µM (titrated, usually from 41.8 µM), inactives show at the top dose activity change, negative = inhibition, actives largely listed as inhibitors | 340,000 compounds, 3.4% hits | AID 651820; note: potency is the fitted concentration of half-maximal effect; % is set by controls: 0 for no effect and ±100 for the full control effect
#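 Compounds are dispensed onto cells plated 4 h earlier at 1,000 per well, with HCVcc-Cre virus (about 0.5 moi) added next. Following 44 h of culture, luminescent signal is measured for 15 sec after 15 min with substrate at room temperature.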
# Pf growth 48h: inhibits P. falciparum growth in the first generation, 48 h | 310,000 compounds, 5.9% hits | Potency, µM (doses to about 28.7 µM), inactives show at the top dose activity change, negative = inhibition, usual class: inhibitors | P. falciparum luciferase growth in erythrocytes, 48 h; note: potency is the fitted concentration of half-maximal effect; % is set by controls: 0 for no effect and ±100 for the full control effect
#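 In quantitative HTS format, infected erythrocytes bearing luciferase-reporter parasites were treated for a single generation at 37 C. Luminescence after adding detection reagent served as the growth measure.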
# Shiga inhibitor: Shiga toxin inhibition; AID 2315; 290,000 compounds, 9.2% hits; inhibition, % at 38.7 µM; Vero cells, Shiga toxin protein synthesis inhibition reporter; in the data active = inhibition mostly above about 28%, no sharp cut-off; inactive = mostly below about 43%; note: 0% is about no effect
# Numbers without * were called inactive; ? = inconclusive; . = no result given. The list is not random: actives were taken first. Their share in the collection is about 21%. Unless noted, calls come from the whole dose curve; as a rule, active = well fitted curve in the direction sought with a large enough effect; inconclusive = small, poorly fitted or top-dose-only effect, or another doubt; inactive = no such curve, though single readings can be large; an effect the other way counts as inactive or inconclusive.
SMILES,AMA1 RON2 block,Pf growth 96h,CHX counter,HCV inhibitor,Pf growth 48h,Shiga inhibitor
Cc1cc(C)c2cc(CN(Cc3cccnc3)C(=O)c3ccc(F)cc3)c(Cl)nc2c1,0.0%,?,-1.8,-18.3%,1.47µM*,-13.1
CCOC(=O)c1c(S(=O)(=O)NCC(=O)N2CCN(c3ccc(F)cc3)CC2)c(C)n(C)c1C,0.7%,-1.5%,1.2,-23.7%,?,9.8
Oc1ccccc1CNc1cnc2ccccc2c1,0.0%,21.8%,30.9*,?,139.5%,31.7*
Nc1ccc(C(=O)N2CCN(S(=O)(=O)c3ccc4c(c3)OCCCO4)CC2)cc1[N+](=O)[O-],-6.8%,?,.,?,?,.
Cc1ccc(Cn2c(C3CCCN3c3nc(-c4cc(Cl)c(N)c(Cl)c4)cs3)nc3cc(C(=O)NCCCO)ccc32)cc1 (stereo unspecified),-2.7%,.,.,1.41µM*,.,.
COc1ccc(C(=O)CSc2nnc3ccc(-c4ccccn4)nn23)cc1,-1.6%,4.4%,5.1,11.9%,3.0%,8.5
COc1ccccc1NC(=O)COc1ccc(/C=N/NC(=O)c2cccnc2)cc1,3.3%,30.7%,6.9,4.5%,6.9%,-11.9
CC(C)COc1ccc(C(=O)Nc2ccc(SC(F)F)cc2)cc1,-0.9%,-20.4%,24.1*,?,104.4%,39.3
CCOC(=O)c1c(NC(C)=O)sc(/C(C)=N/Nc2ccc(C(=O)O)cc2)c1C,2.0%,21.6%,70.4*,?,-7.2%,58.7*
O=C(Nc1ccc(OC(F)F)cc1)c1cc(S(=O)(=O)N2CCCCC2)ccc1N1CCOCC1,-7.1%,4.65µM*,.,-10.0%,?,.
Cc1nc(-c2noc(-c3ccccc3Cl)n2)c(C(F)(F)F)o1,9.4%,19.3%,60.6*,-12.9%,91.9%,46.7*
O=C(CSc1ccc(Cl)cc1)NNC(=O)c1ccco1,105.9%,14.7µM*,10.3,6.3%,14.9%,-7.9
CC(C)CNC(=O)COC(=O)c1c2c(nc3ccccc13)/C(=C/c1cccs1)CC2,-0.9%,?,24.8*,?,?,56.2*
Cn1c(SCc2ccc(C#N)cc2Cl)nc2ccccc21,3.9%,226.8%,39.9*,-12.1%,184.4%,125.3
CCC(=O)Nc1nnc(CCc2ccccc2)s1,1.5%,-17.2%,13.1*,-3.3%,23.5%,21.9
CCOC(=O)c1c(C)[nH]c(C)c1C(=O)CSc1nnc(-c2ccncc2)n1C,-8.8%,2.0%,-4.2,23.5%,.,-11.2
COC(=O)c1c(-c2ccccc2)oc2c1C(OCCO)CCC2 (stereo unspecified),-3.8%,.,.,.,.,.
Cc1ccc(C(=O)N/C(=C/c2ccccc2)C(=O)NCC2CCCO2)cc1 (stereo unspecified),-17.2%,?,6.6,3.7%,6.4%,-16.9
Cc1cc(C)nc(SCc2ccc(C(=O)NN=C3CCCC3)cc2)n1,25.5%,?,9.9,-27.8%,0.0%,21.5
N#Cc1ccc(C(=O)CSc2n[nH]c(=O)n2Cc2ccco2)cc1,-7.2%,26.7%,1.3,17.3%,?,5.1
COc1ccc(CC(=O)Nc2nc3ccccc3s2)cc1S(=O)(=O)N1CCOCC1,-24.3%,?,1.4,11.2µM*,?,-13.6
CC1(c2cccc(Br)c2)NC(=O)N(CC(=O)Nc2ccc3c(c2)OCCO3)C1=O (stereo unspecified),8.3%,.,.,-10.7%,.,.
Cc1cccc(NC(=O)CSCC(=O)N(CCC(C)C)c2c(N)n(Cc3ccccc3)c(=O)[nH]c2=O)c1,5.2%,?,.,?,1.9%,.
O=C(NN1CCCCCC1)c1ccccc1F,2.3%,.,.,1.0%,.,.
CCCCNC(=O)C1(C)CCCCN1C(=O)c1ccc(C#N)cc1 (stereo unspecified),-4.8%,.,.,.,.,.
CCOc1ccc(C(C)=O)cc1COC(=O)C1=COCCO1,0.4%,?,-1.3,10µM*,?,21.3

# Screens (PubChem BioAssay)
